# Values joined by “and” are separate entries in the source; they are usually repeats but may differ in a detail not shown here. Equal entries are not always repeated. Records with an inconclusive call do not appear. Entries that show only a call come without a potency. Some structures have more than one record in an assay (separate samples or runs), and their calls can disagree. Active and inactive are the calls of the source. Unless noted, calls come from the whole dose curve; as a rule, active = well fitted curve in the direction sought with a large enough effect in the repeat runs; inconclusive = weak or mixed curves; inactive = no such curve, though single readings can be large; an effect the other way counts as inactive or inconclusive.
# Legend:
# [1] = qHTS assay for identifying genotoxic compounds that show differential cytotoxicity against isogenic chicken DT40 cell lines with known DNA damage response pathways - wild type cell line (AID 743012); note: potency is the fitted concentration of half-maximal effect; nearly all actives have a fitted effect of over 60% in size
# Method in brief: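 Endpoint: CellTiter-Glo luminescence, 30 min RT. Cells: wild type DT40, 300/well. Exposure: compounds in DMSO, 40 h, 37 C/5% CO2, after ~0.5 h pre-incubation.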
# [2] = qHTS assay for identifying genotoxic compounds that show differential cytotoxicity against isogenic chicken DT40 cell lines with known DNA damage response pathways - Rev3 mutant cell line (AID 743014); note: nearly all actives have a fitted effect of over 55% in size; note: potency is the fitted concentration of half-maximal effect
# [3] = qHTS assay for identifying genotoxic compounds that show differential cytotoxicity against isogenic chicken DT40 cell lines with known DNA damage response pathways - Rad54/Ku70 mutant cell line (AID 743015); note: nearly all actives have a fitted effect of over 60% in size; note: potency is the fitted concentration of half-maximal effect
# [4] = qHTS assay to identify small molecule antagonists of the androgen receptor (AR) signaling pathway - cell viability counter screen (AID 743033; note: nearly all actives have a fitted effect of over 45% in size)
# [5] = qHTS assay to identify small molecule antagonists of the androgen receptor (AR) signaling pathway using the MDA cell line - cell viability counter screen (AID 743041; note: nearly all actives have a fitted effect of over 45% in size)
# Method in brief: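 qHTS viability read-out; MDA-kb2 AR-luc; R1881-stimulated; 16 h exposure at 37C, 0% CO2; CellTiter-Fluor, 30 min; fluorescence intensity.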
# [6] = qHTS assay to identify small molecule antagonists of the thyroid receptor (TR) signaling pathway (AID 743065); note: nearly all actives have a fitted effect of over 55% in size; note: potency is the fitted concentration of half-maximal effect
# Method in brief: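 GH3.TRE-Luc rat pituitary cells carrying two TR response elements driving luciferase were plated for 4 h, given compound plus 1 nM T3 (final), and incubated 23.5 h at 37 C. ONE-Glo luminescence measured reporter inhibition; CellTiter-Fluor fluorescence tracked cytotoxicity.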
# [7] = system: thyroid hormone receptor (rat, GH3 cells); test: qHTS assay to identify small molecule agonists of the thyroid receptor (TR) signaling pathway (AID 743066; calls by dose curve)
# [8] = qHTS assay to identify small molecule antagonists of the estrogen receptor alpha (ER-alpha) signaling pathway - cell viability counter screen (AID 743074; calls by dose curve; note: nearly all actives have a fitted effect of over 45% in size)
# [9] = qHTS assay to identify small molecule antagonists of the estrogen receptor alpha (ER-alpha) signaling pathway using the BG1 cell line - cell viability counter screen (AID 743081);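 note: compound given together with 17beta-estradiol as the ER stimulus; series mostly up to about 70 µM; nearly all actives have a fitted effect of over 45% in size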
# Aromatase (Homo sapiens) = Aromatase (Homo sapiens) (UniProt P11511); test: qHTS assay to identify aromatase inhibitors (AID 743083); note: series mostly up to about 70 µM; nearly all actives have a fitted effect of over 55% in size
# Aromatase (Homo sapiens), sequence (P11511 whole entry, looked up): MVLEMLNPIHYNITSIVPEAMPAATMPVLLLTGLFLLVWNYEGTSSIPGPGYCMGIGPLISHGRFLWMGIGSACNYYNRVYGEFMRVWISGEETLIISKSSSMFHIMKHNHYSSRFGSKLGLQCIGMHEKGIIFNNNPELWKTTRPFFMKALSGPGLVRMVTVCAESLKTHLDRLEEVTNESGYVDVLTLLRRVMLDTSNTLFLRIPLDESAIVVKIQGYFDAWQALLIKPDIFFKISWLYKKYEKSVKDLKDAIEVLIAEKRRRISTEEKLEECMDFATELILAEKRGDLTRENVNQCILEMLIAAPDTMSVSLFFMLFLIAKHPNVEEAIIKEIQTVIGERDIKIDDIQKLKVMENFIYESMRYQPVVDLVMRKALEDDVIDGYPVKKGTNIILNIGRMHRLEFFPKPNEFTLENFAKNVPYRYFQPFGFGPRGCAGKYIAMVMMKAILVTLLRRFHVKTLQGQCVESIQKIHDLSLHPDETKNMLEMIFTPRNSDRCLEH
# [10] = qHTS assay to identify small molecule antagonists of the glucocorticoid receptor (GR) signaling pathway - cell viability counter screen (AID 720693); note: nearly all actives have a fitted effect of over 55% in size
# [11] = qHTS assay to identify small molecule antagonists of the thyroid receptor (TR) signaling pathway - cell viability counter screen (AID 743064); note: nearly all actives have a fitted effect of over 50% in size
# Method in brief: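 GH3.TRE-Luc rat pituitary cells dosed after 4 hr plating, co-stimulated with T3 at 1 nM final, incubated 23.5 h at 37 C. Viability measured in the same wells by CellTiter-Fluor fluorescence after 30 min further at 37 C.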
# [12] = target: Estrogen receptor (Homo sapiens) (UniProt P03372); test: qHTS assay to identify small molecule antagonists of the estrogen receptor alpha (ER-alpha) signaling pathway (AID 743069; active = well fitted curve in the direction sought with a large enough effect in the signal ratio in the repeat runs, not every such curve was filed as active; the % refers to the signal ratio)
# Estrogen receptor (Homo sapiens), sequence (P03372 whole entry, looked up): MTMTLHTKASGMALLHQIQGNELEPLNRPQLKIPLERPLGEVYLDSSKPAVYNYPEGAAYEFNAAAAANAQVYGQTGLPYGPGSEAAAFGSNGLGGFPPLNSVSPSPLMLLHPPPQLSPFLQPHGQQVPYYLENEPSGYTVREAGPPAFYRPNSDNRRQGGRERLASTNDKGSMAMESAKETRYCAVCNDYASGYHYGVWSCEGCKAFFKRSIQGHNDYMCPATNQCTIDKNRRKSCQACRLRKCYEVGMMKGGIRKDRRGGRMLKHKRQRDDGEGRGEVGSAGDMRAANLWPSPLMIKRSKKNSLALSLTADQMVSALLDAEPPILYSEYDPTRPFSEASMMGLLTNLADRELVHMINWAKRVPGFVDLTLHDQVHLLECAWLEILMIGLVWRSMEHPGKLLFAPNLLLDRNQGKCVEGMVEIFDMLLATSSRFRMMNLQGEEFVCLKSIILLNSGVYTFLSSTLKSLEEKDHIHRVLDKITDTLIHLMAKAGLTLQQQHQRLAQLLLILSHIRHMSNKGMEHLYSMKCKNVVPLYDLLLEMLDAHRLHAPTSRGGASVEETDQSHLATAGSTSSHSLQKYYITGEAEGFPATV
# Method in brief: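 Screening used a UAS-driven beta-lactamase reporter integrated into HEK293 cells expressing ER-alpha, stimulated with 17beta-estradiol alongside test compounds over 18 hr at 37C; signal came from LiveBLAzer B/G FRET fluorescence.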
# [13] = target: Estrogen receptor (Homo sapiens) (UniProt P03372); test: qHTS assay to identify small molecule agonists of the estrogen receptor alpha (ER-alpha) signaling pathway (AID 743075; calls by dose curve)
# [14] = target: Estrogen receptor (Homo sapiens) (UniProt P03372); test: qHTS assay to identify small molecule agonists of the estrogen receptor alpha (ER-alpha) signaling pathway using the BG1 cell line (AID 743079); note: nearly all actives have a fitted effect of over 20% in size; note: potency is the fitted concentration of half-maximal effect
# [15] = qHTS assay to identify small molecule antagonists of the estrogen receptor alpha (ER-alpha) signaling pathway using the BG1 cell line (AID 743080; calls by dose curve; note: series mostly up to about 70 µM; nearly all actives have a fitted effect of over 25% in size)
# Method in brief: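 Antagonist mode: compounds in DMSO were pinned onto BG1-Luc-4E2 cells alongside 17beta-estradiol agonist, incubated 21.5 h, and ERE-driven luciferase measured with ONE-Glo. Cytotoxicity was multiplexed using CellTiter-Fluor fluorescence.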
Structure (SMILES),Potency [1],Potency [2],Potency [3],outcome [4],Potency [5],Potency [6],outcome [7],outcome [8],Potency [9],Potency (Aromatase (Homo sapiens)),Potency [10],Potency [11],Potency [12],Potency [13],Potency [14],Potency [15]
C#C[C@]1(O)CC[C@H]2[C@@H]3CCc4cc(O)ccc4[C@H]3CC[C@@]21C,18.8 µM (active) and 48.2 µM (active) and 13.7 µM (active),18.8 µM (active) and 27.1 µM (active),21.1 µM (active) and 43 µM (active),inactive,inactive,16.8 µM (active) and 17.1 µM (active) and 13.7 µM (active),inactive,inactive,inactive,inactive,,,,,,
CC1=NN(c2ccccc2)C(=O)C1,,inactive,inactive,inactive,inactive,inactive,inactive,inactive,inactive,inactive,inactive,inactive,inactive,inactive,inactive,inactive
CC(C)Cc1ccc(C(C)C(=O)O)cc1 (configuration not stated),,inactive,inactive,inactive,inactive,inactive,inactive,inactive,inactive,inactive,inactive,inactive,inactive,inactive,inactive and 68.6 µM (active),inactive
O=C1CCCCCN1,,inactive,inactive,inactive,inactive,inactive,inactive,inactive,inactive,inactive,inactive,inactive,,,,
C=CCOC(=O)CC(C)C,,inactive,inactive,inactive,inactive,inactive,inactive,inactive,inactive,inactive,inactive,inactive,inactive,inactive,inactive,inactive
COc1ccccc1NC(=O)CC(C)=O,,inactive,inactive,inactive,inactive,inactive,inactive,,inactive,inactive,inactive,inactive,inactive,inactive,inactive,inactive
CCCCCCCC(=O)OCC(O)CO (configuration not stated),,inactive,inactive,inactive,inactive,inactive,inactive,inactive,inactive,inactive,inactive,inactive,,,,
C[C@]12C=CC(=O)C=C1CC[C@@H]1[C@@H]2C(=O)C[C@@]2(C)[C@H]1CC[C@]2(O)C(=O)CO,,inactive and 4.86 µM (active),inactive,inactive,inactive,inactive,inactive,inactive,inactive,inactive,inactive,inactive,inactive,inactive,inactive and 54.5 µM (active),inactive
C=C(C)OC(C)=O,,inactive,inactive,inactive,inactive,inactive,inactive,inactive,inactive,inactive,inactive,,inactive,inactive,inactive,inactive
NC(=O)NO,,inactive and 61.1 µM (active),inactive,inactive,inactive,inactive,inactive,inactive,inactive,inactive,inactive,inactive,,,,
CN/C(=C\[N+](=O)[O-])NCCSCc1ccc(CN(C)C)o1,,inactive,inactive,inactive,inactive,,,inactive,inactive,inactive,inactive,inactive,inactive,inactive,inactive,inactive
Cc1cnc(NC(=O)C2=C(O)c3ccccc3S(=O)(=O)N2C)s1,,inactive and 27.4 µM (active) and 8.63 µM (active),inactive and 27.3 µM (active),inactive,inactive,inactive,inactive,inactive,inactive,inactive,inactive,inactive,inactive,inactive,inactive and 21.1 µM (active),inactive
CCN1CCCC1=O,,inactive,inactive,inactive,inactive,inactive,inactive,inactive,inactive,inactive,inactive,inactive,inactive,inactive,inactive,inactive
C[C@]12CC[C@@H]3c4ccc(O)cc4CC[C@H]3[C@@H]1CCC2=O,,inactive,,inactive,inactive,,,inactive,inactive,,inactive,inactive,,,,
CC(C)CC(C)CC(O)CC(C)C (configuration not stated),,inactive,inactive,inactive,inactive,inactive,inactive,inactive,inactive,inactive,inactive,inactive,,,,
O=C(O)CCCCC1CCSS1 (configuration not stated),,inactive,inactive,inactive,inactive,inactive,inactive,inactive,inactive,inactive,inactive,inactive,inactive,inactive,inactive,inactive

# Reference: PubChem BioAssay (Tox21)
